Assay outcomes: PubChem BioAssay, several laboratories
Sampled rows, rich in hits. Any-hit rate of the full collection: about 1.3%.
Gli-Sufu block – Gli-Sufu pathway antagonism; Sufu-KO-LIGHT fibroblasts, Gli luciferase reporter luminescence; inhibition, % at 5 µM; 340,000 tested, 0.74% active; AID 588413;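 active = inhibition above about 55%, limit read from the data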;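 note: 0% = DMSO-treated cells and 100% = wells with medium but no cells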
NR5A2 inv ag – inverse agonists of human LRH-1 (NR5A2); O00482; HEK293T StAR-luciferase reporter, LRH-1 transfected, 24 h; inhibition, % at 3.6 µM; 360,000 tested, 0.13% active;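 active = inhibition above the mean inhibition of all tested compounds plus 3 SD, cut at about 73% in these data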;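 note: 0% = DMSO wells and 100% = reporter-only cells lacking LRH-1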
SRC3 inh – human NCOA3 inhibition; Q9Y6Q9; HEK293 GAL4-SRC3 luciferase reporter, luminescence; inhibition, % at 3.6 µM; 360,000 tested, 0.17% active; AID 588352;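 active = inhibition above a per-campaign cutoff, the mean of all compounds plus 3 SD, cut at about 60% in these data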;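 note: 0% = DMSO-treated cells and 100% = gossypol-treated cells at 36 µM; higher means less SRC3-driven luciferase light from the GAL4 reporter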
NCOA2 inhibitor – inhibits human steroid receptor coactivator 2. AID 651957. HEK293 GAL4-SRC2 luciferase reporter, luminescence. inhibition, % at 9 µM. 370,000 tested, 0.17% active;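 active = inhibition above the mean inhibition of all tested compounds plus 3 SD, set per campaign, cut at about 52% in these data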;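 note: 0% = DMSO treated cells and 100% = cells given Gossypol at 36 µM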
Target sequence (Q15596 whole entry, looked up, the tested form may be a part): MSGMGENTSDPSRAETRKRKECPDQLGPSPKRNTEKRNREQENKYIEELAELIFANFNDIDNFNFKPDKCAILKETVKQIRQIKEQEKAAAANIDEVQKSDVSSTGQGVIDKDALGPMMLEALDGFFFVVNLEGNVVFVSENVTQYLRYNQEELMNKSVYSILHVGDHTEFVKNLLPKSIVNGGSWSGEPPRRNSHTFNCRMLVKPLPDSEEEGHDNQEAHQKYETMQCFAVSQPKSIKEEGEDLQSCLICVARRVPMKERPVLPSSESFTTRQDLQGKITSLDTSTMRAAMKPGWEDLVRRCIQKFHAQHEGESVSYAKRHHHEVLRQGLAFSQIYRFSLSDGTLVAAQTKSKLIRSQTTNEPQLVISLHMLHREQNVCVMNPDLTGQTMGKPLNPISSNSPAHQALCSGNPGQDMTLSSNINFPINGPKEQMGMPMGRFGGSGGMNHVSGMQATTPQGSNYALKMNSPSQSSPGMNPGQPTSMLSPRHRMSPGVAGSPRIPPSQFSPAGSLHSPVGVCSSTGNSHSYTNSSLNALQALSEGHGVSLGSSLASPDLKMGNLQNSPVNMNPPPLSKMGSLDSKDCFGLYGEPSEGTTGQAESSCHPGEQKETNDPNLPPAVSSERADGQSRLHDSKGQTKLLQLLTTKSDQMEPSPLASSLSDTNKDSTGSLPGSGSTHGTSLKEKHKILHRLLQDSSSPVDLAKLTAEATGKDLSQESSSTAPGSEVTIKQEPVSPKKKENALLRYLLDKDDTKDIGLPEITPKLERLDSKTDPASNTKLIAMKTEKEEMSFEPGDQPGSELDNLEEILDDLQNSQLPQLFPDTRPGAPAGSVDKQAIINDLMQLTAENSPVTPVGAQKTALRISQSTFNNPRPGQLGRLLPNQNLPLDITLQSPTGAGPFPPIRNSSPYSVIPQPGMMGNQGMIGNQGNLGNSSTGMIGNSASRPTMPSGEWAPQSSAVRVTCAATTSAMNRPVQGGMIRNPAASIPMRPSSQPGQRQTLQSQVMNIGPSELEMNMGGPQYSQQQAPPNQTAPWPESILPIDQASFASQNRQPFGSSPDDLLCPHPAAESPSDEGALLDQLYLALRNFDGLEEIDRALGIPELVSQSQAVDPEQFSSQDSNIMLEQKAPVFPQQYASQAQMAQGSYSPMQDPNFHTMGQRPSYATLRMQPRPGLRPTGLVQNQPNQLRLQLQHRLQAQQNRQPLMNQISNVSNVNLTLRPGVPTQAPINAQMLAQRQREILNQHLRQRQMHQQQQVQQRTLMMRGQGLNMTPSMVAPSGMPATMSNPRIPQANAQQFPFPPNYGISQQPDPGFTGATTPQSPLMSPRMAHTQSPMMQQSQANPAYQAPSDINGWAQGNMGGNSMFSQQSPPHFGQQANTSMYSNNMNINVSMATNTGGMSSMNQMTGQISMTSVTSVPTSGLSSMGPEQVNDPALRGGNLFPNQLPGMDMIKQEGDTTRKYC
NCOA1 inh – inhibits human SRC1 coactivator | Q15788 | HEK293 GAL4-SRC1 luciferase reporter, luminescence | inhibition, % at 3.6 µM | 360,000 tested, 0.12% active;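 active = inhibition above the campaign mean plus 3 SD, with each screening campaign given its own cutoff, cut at about 60% in these data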;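 note: 0% = DMSO treated cells and 100% = gossypol at 36 µM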
NR2F2 inh – blocks human COUP-TFII nuclear receptor; inhibition, % at 8.6 µM; 370,000 tested, 0.7% active; HEK293T NGFI-A luciferase reporter, luminescence; P24468;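 active = inhibition above a per-plate cutoff, mean inhibition of test wells between control levels plus 3 SD, cut at about 38% in these data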;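 note: cells cotransfected with COUP-TFII expression vector driving the NGFI-A reporter; 0% = median of COUP-TF2 test wells and 100% = reporter-only cells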
Numbers without * were called inactive; · = no result shown; ! = a repeat was not active.

SMILES	Gli-Sufu block	NR5A2 inv ag	SRC3 inh	NCOA2 inhibitor	NCOA1 inh	NR2F2 inh
Cc1ccc(N(C(=O)CCl)C(C(=O)NC2CCCCC2)c2cccnc2)cc1C (stereo not drawn)	93*	·	·	63*	·	21
CC(C)c1ccc(C(=O)NCCCN2CCOCC2)cc1	-12	-6	-32	-24	-20	-10
COCCNC(=O)COc1ncnc2scc(-c3ccc(F)cc3)c12	-5	-12	13	-10	-28	-6
Cc1cccnc1NC(=O)c1ccc(Cl)c(S(=O)(=O)N2CCCC2)c1	-11	14	-6	-5	2	11
COC(=O)c1cn(CC(C)n2c(=O)c3ccccc3n2Cc2cc(C(C)C)no2)nn1 (stereo not drawn)	·	9	·	-6	·	-9
C[C@H]1[C@@H](c2ccccc2)Oc2ccc(Cl)cc2S(=O)(=O)N1Cc1ccc(Cl)cc1	·	·	·	-16	·	-7
Brc1ccc(C2=CC(c3cccs3)n3ncnc3N2)cc1 (stereo not drawn)	98*	25	-3	2	-13	4
CC(=O)N1CCN(c2ccc(Oc3ccc([N+](=O)[O-])c(C(F)(F)F)c3)cc2)CC1	67*	42	20	·	31	·
O=S1(=O)CC(N2CCN(CC3CC3)CC2)CN1Cc1cn(Cc2ccccc2C(F)(F)F)nn1 (stereo not drawn)	·	-4	13	-17	0	1
Nc1nnc(-c2cc3ccccc3oc2=O)s1	-29	-82	-48	-50	-66	-26
COc1ccc(-c2csc3ncnc(NCCO)c23)cc1	-16	12	54	59*	54	28
C/C(=N\NC(=O)c1nnn(-c2nonc2N)c1-c1ccccc1)c1ccccc1O	68*	23	56	20	45	-3
C[C@@H]1ON(C)[C@H]2C[C@H]3c4[nH]c5c(-c6ccc7c(c6)OCO7)cccc5c4CCN3C(=O)[C@@H]12	·	·	·	-7	·	-9
COc1ccc(C(=O)/C(C#N)=N/Nc2ccc([N+](=O)[O-])cc2)cc1	69*	-11	12	20	16	-14
c1ccc(-c2noc(-c3ccc4ccccc4c3)n2)nc1	62*	20	56	·	30	·
Cc1ccc2c(c1C)-c1c(ccc(C)c1C)C(=O)C2=O	64*	47	44	37	-2	-49
Cc1cc(NC(c2ccc(Cl)cc2)c2ccc3cccnc3c2O)no1 (stereo not drawn)	67*	12	46	46	48	7
CCCCN1C(=O)C(CC(=O)NCc2cccs2)CC(C(=O)N(C(C)C)C(C)C)=C1C (stereo not drawn)	·	3	13	8	-5	2
c1ccc(-c2noc(-c3ccncc3)n2)nc1	-34	-152	-67	-32	-116	-43
COc1ccc(C(=O)c2ccc(CC(=O)O)s2)cc1	6	13	12	52*	-17	22
COc1cccc(N2C(=O)CC(NNC(=O)c3cccs3)C2=O)c1 (stereo not drawn)	-15	-25	2	100*	-5	13
CCCCCCCCCCCCCCCC[n+]1cccc(C(=O)N(CC)CC)c1	72*!	9	-6	1	-4	-18
O=C(O)c1ccc(N/N=C/c2ccc(OC(=O)c3cccc(Cl)c3)cc2)cc1	61*	-88	-39	-10	-71	-18
COc1cc(/C=C2\CC/C(=C\c3cc(OC)c(OC)c(OC)c3)C2=O)cc(OC)c1OC	28	-1	25	-7	-8	0
C/C(=N\NC(=O)c1cc(C)nc2ccccc12)c1ccccn1	90*	21	11	-3	2	-25
SMILES	Gli-Sufu block	NR5A2 inv ag	SRC3 inh	NCOA2 inhibitor	NCOA1 inh	NR2F2 inh
COc1ccc(-c2cc(C3CCN(c4cc(Cl)nc(N)n4)CC3)[nH]n2)cc1	23	17	5	20	-4	17
CCOC(=O)Cn1c2c(c(=N)c3ccccc31)CCC2	17	-13	4	-2	11	10
COCCn1c(=NC(=O)c2ccc(S(=O)(=O)N3CCOCC3)cc2)sc2cc(S(N)(=O)=O)ccc21	21	-10	13	14	-5	11
O=C1NC(=O)/C(=C/c2cccc([N+](=O)[O-])c2)N1	44	23	-58	-39	-15	-10
CCCCCCCCNc1ncnc2[nH]ncc12	35	12	12	11	25	38*
C/C(CC(=O)NC1C2CC3CC(C2)CC1C3)=N\NC(=O)Cc1cccs1 (stereo not drawn)	-1	-10	-9	98*	-24	-11
CN(Cc1cccc(F)c1)C(=O)C1CC(=O)N(Cc2ccco2)C1 (stereo not drawn)	·	17	53	-3	-33	-1
CC(C)C(=O)NC(c1ccc(Cl)cc1Cl)c1ccc2cccnc2c1O (stereo not drawn)	28	83*	23	10	33	-33
Cc1ccc(NC2=C/C(=N\S(=O)(=O)c3cccs3)c3ccccc3C2=O)c(C)c1	65*	40	70*	·	67*	·
CCCCCCCCN1C(=O)[C@@H](CC(=O)NCCCCc2ccccc2)C[C@@]2(C(=O)OC)C1=C[C@H](C(C)(C)C)O[C@@H]2C	·	·	·	-22	·	-3
C[C@@H]1CN([C@H](C)CO)C(=O)c2cc(Br)cnc2O[C@H]1CN(C)C(=O)c1ccc(F)cc1	·	·	·	0	·	-15
C#CCNC(=O)C[C@H]1C[C@@]2(C(=O)OC)C(=C[C@H](COCc3ccccc3)O[C@@H]2C)N(CCc2ccc(OC)c(OC)c2)C1=O	·	·	·	3	·	-9
COc1cc2ccccc2ccc1=NO	-12	36	49	54*	48	15
Cc1ccc(N(CC(=O)Nc2cc(C)cc(C)c2)S(=O)(=O)c2c(C)noc2C)cc1	68*	14	-2	17	1	-3
CN(C)c1ccc(/C=C/c2ccc3ccccc3n2)cc1	28	63	64*	·	62*	·
COc1ccc(N=Nc2ccc(O)c3ncccc23)cc1	61*	-7	-43	4	-30	11
COc1ccc(N(CC(=O)NCCC2=CCCCC2)S(=O)(=O)c2ccccc2)cc1OC	4	-4	2	4	6	13
CCOC(=O)c1ccc(NC(=O)CN2CCc3ccccc3C2)cc1	-16	-14	4	-5	-5	-6
Cc1ccc2nc(CN(C)C(=O)[C@H](CCc3ccccc3)NC(=O)[C@H]3O[C@@H](n4cnc5c(N)ncnc54)[C@H](O)[C@@H]3O)[nH]c2c1	·	·	·	1	·	20
CC(C)C[C@H]1CN([C@@H](Cc2ccccc2)CN2CCC[C@H]2CN2C(=O)C(=O)NC[C@@H]2Cc2ccccc2)C(=O)C(=O)N1CC1CCCCCC1	·	·	·	-3	·	9
CSC(=Nc1ccccc1)N=C(SCc1ccccc1)N(C)C	25	11	20	-16	-5	-22
Cc1cc(C(=O)N2CCN(c3ccccn3)CC2)no1	3	1	89*	2	11	1
O=C(Cc1ccc(Cl)cc1)c1c[nH]c(C(=O)NCc2cccnc2)c1	-8	38	49	88*	-11	23
Oc1ccc(C2C=C(c3ccc(F)cc3)Nc3ncnn32)cc1 (stereo not drawn)	2	0	11	20	66*	0
CCN1/C(=C/C=C/c2oc3ccc4ccccc4c3[n+]2CC)Oc2ccc3ccccc3c21	74*	·	·	·	·	·
